Results from PubChem BioAssay (Tox21).
Records with an inconclusive call do not appear. Activity calls are given as the source filed them. Unless noted, calls come from the whole dose curve; as a rule, active = well fitted curve in the direction sought with a large enough effect in the repeat runs; inconclusive = weak or mixed curves; inactive = no such curve, though single readings can be large; an effect the other way counts as inactive or inconclusive.

Assays:
[1] = molecular target: Estrogen receptor (Homo sapiens) (UniProt P03372); test: qHTS assay to identify small molecule agonists of the estrogen receptor alpha (ER-alpha) signaling pathway in the presence of an antagonist (AID 1259383; calls by dose curve; note: top concentration of the series differs between compounds; nearly all actives have a fitted effect of over 15% in size)
Outline: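 Quantitative HTS confirmation: compounds titrated at 15 concentrations onto estrogen-deprived VM7Luc4E2 cells carrying a four-ERE luciferase construct, with ICI-182,780 present at 10.0nM final. Signal is luminescence after 22hr exposure.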

[2] = qHTS assay to identify small molecule agonists or antagonists of the thyroid stimulating hormone receptor (TSHR) signaling pathway - wild type cell line counter screen (AID 1259384; calls by dose curve)
Outline: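 Wild-type HEK293 cells were plated 18 h at 37 C/5% CO2, pin-dosed with compound plus Ro20-1724 medium, held 30 min at room temperature, then given cAMP-d2 and anti-cAMP-cryptate; fluorescence was read after 1 h. Fifteen concentrations, triplicate.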

[3] = molecular target: Thyrotropin receptor (Homo sapiens) (UniProt P16473); test: qHTS assay to identify small molecule antagonists of the thyroid stimulating hormone receptor (TSHR) signaling pathway (AID 1259385; calls by dose curve; note: nearly all actives have a fitted effect of over 20% in size)
Outline: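 TSHR-HEK293 cells were plated and held 18 h at 37C/5% CO2, then given compound plus Ro20-1724 and stimulated with TSH at 1.5 ng/mL final. After 30 min at room temperature, cAMP was detected with cAMP-d2/anti-cAMP-cryptate (1 h) by fluorescence.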

[4] = qHTS assay to identify small molecule agonists of the estrogen receptor alpha (ER-alpha) signaling pathway in the presence of an antagonist - cell viability counter screen (AID 1259386);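 note: series mostly up to about 92 µM; cells exposed to compounds for 22 h at 37 °C before the viability read; nearly all actives have a fitted effect of over 30% in size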
Outline: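 The test measures whether compounds kill ER-alpha reporter cells (VM7Luc4E2) under antagonist co-treatment (ICI-182,780, 10.0nM). Fluorescence from CellTiter-Fluor is read after a 22hr exposure.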

[5] = molecular target: Progesterone receptor (Homo sapiens) (UniProt P06401); test: qHTS assay to identify small molecule agonists of the progesterone receptor (PR) signaling pathway (AID 1346784; calls by dose curve; note: nearly all actives have a fitted effect of over 30% in size)
Outline: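 Cells (PR-UAS-bla HEK 293T, GripTite) were plated in assay medium containing 2% charcoal-stripped FBS and incubated 6 hr. Test compounds in DMSO were added for 16 hr at 37C. FRET substrate was then loaded for 2 hr at room temperature before fluorescence reading.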

[6] = molecular target: Progesterone receptor (Homo sapiens) (UniProt P06401); test: qHTS assay to identify small molecule antagonists of the progesterone receptor (PR) signaling pathway (AID 1346795; active = well fitted inhibition curve with a large enough effect in the signal ratio in the repeat runs, not every such curve was filed as active; the % refers to the signal ratio)
Outline: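 Antagonist mode: compounds tested against 1 nM (final) promegestone stimulation in HEK293T cells expressing PR-UAS-bla reporter, 16 hr at 37C, 5% CO2; beta-lactamase activity detected via B/G FRET substrate after 2 hr at room temperature.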

[7] = qHTS assay to identify small molecule antagonists of the progesterone receptor (PR) signaling pathway - cell viability counter screen (AID 1346798); note: series mostly up to about 92 µM; nearly all actives have a fitted effect of over 50% in size
Outline: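 Counter screen for cytotoxicity: viability of PR-UAS-bla HEK293T cells was measured with CellTiter-Glo luminescence following 16 hr compound exposure in the presence of R5020.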

[8] = qHTS assay to identify small molecule agonists of the progesterone receptor (PR) signaling pathway - cell viability counter screen (AID 1346799; calls by dose curve; note: nearly all actives have a fitted effect of over 45% in size)
Outline: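 Cells (PR-UAS-bla HEK293T) are plated at 3,000/well in 2% charcoal-stripped FBS medium, rested 6 hr, dosed and incubated 16 hr at 37C. CellTiter-Glo is then added and luminescence measured after 30 min at room temperature.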

[9] = qHTS assay to identify small molecule antagonists of the TGF-beta/Smad signaling pathway - cell viability counter screen (AID 1346824); note: nearly all actives have a fitted effect of over 50% in size
Outline: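 SBE-bla HEK 293T cells were plated overnight at 37 C, then given compounds in DMSO plus TGF-beta1 (added as 0.25 ng/mL solution) for 5 hr. After the bla read, CellTiter-Glo was added to the same wells and luminescence read after 30 min at room temperature.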

[10] = qHTS assay to identify small molecule agonists of the TGF-beta/Smad signaling pathway - cell viability counter screen (AID 1346829); note: top concentration of the series differs between compounds; nearly all actives have a fitted effect of over 45% in size
Outline: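 CellTiter-Glo luminescence readout; SBE-bla HEK 293T cells, overnight plating, compound 5 hr at 37 C/5% CO2, then bla substrate 2 hr RT, then CellTiter-Glo 30 min RT.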

[11] = qHTS assay to identify small molecule agonists of the TGF-beta/Smad signaling pathway (AID 1346859; active = well fitted activation curve with a large enough effect in the signal ratio in the repeat runs, not every such curve was filed as active; the % refers to the signal ratio; note: series mostly up to about 77 µM)
Outline: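 Reporter line: HEK 293T with stably integrated SBE-controlled beta-lactamase. Compound exposure lasts 5 hr at 37 C and 5% CO2; substrate loading follows for 2 hr at room temperature, with emission read at 460 and 530 nm.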

[12] = molecular target: Thyrotropin-releasing hormone receptor (Homo sapiens) (UniProt P34981); test: qHTS assay to identify small molecule antagonists of the thyrotropin-releasing hormone receptor (TRHR) signaling pathway (AID 1346877; active = well fitted inhibition curve with a large enough effect in the repeat runs, not every such curve was filed as active; note: series mostly up to about 51 µM)
Outline: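 Overnight-plated (18 h, 37 °C) HEK293 cells expressing TRHR were dye-loaded 2 h, treated with compound, then stimulated with TRH at 1 nM final. Fluorescence intensity was captured every second for 3 min.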

[13] = Human pregnane X receptor (PXR) small molecule agonists, qHTS cell viability counter screen (AID 1346977); note: nearly all actives have a fitted effect of over 50% in size
Outline: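 Cytotoxicity counter screen run in the same wells as the PXR luciferase assay, using PXR-Luc HepG2 cells in charcoal-stripped serum medium. Viability: CellTiter-Fluor fluorescence after 24hr compound treatment.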

[14] = Caspase-3/7 induction in HepG2 cells by small molecules, qHTS assay (AID 1346978); note: nearly all actives have a fitted effect of over 15% in size
Outline: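 Wild-type HepG2 cells (2,000/well) were settled 5 h at 37 C, 5% CO2, then exposed to compounds in DMSO for 17 h. Caspase-3/7 activity was read by luminescence 30 min after adding Caspase-Glo 3/7 reagent at room temperature.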

[15] = Caspase-3/7 induction in CHO-K1 cells by small molecules, qHTS cell viability counter screen (AID 1346979); note: nearly all actives have a fitted effect of over 35% in size
Outline: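 Cytotoxicity counter screen run in parallel with the caspase-3/7 assay: CHO-K1 cells, 16hr compound treatment at 37C, then CellTiter-Fluor for 1hr before fluorescence reading.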

[16] = Caspase-3/7 induction in CHO-K1 cells by small molecules, qHTS assay (AID 1346980); note: nearly all actives have a fitted effect of over 15% in size
Outline: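 Wild-type cells were seeded at 1,500 per well and settled 5 hr at 37 C, 5% CO2, then exposed to DMSO-dissolved compounds for 17 hr. Caspase-Glo 3/7 reagent was added, and luminescence was read after 30min at room temperature.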

[17] = Caspase-3/7 induction in HepG2 cells by small molecules, qHTS cell viability counter screen (AID 1346981); note: series mostly up to about 92 µM; nearly all actives have a fitted effect of over 30% in size
Outline: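 Treatment of HepG2 cells with DMSO-delivered compounds ran 16 hr at 37 C following a 5-hr pre-incubation of 2,000 cells/well. CellTiter-Fluor fluorescence, read after 1 hr, served as the viability measure in a qHTS format.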

[18] = molecular target: Nuclear receptor subfamily 1 group I member 2 (Homo sapiens) (UniProt O75469); test: Human pregnane X receptor (PXR) small molecule agonists, qHTS assay (AID 1346982); note: nearly all actives have a fitted effect of over 35% in size
Outline: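 Stable HepG2 line reporting PXR-mediated CYP3A4 expression via luciferase. Treatment: 24 hr with compounds in DMSO at 37 C. Detection: ONE-Glo luminescence.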

[19] = molecular target: Thyrotropin-releasing hormone receptor (Homo sapiens) (UniProt P34981); test: qHTS assay to identify small molecule agonists of the thyrotropin-releasing hormone receptor (TRHR) signaling pathway (AID 1346891; calls by dose curve;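 note: HEK293 cells expressing TRHR with calcium dye readout; series mostly up to about 58 µM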)
Outline: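 Cells: TRHR-Hek293, seeded and incubated 18 h. Dye loading: 2 h at 37 °C. Compound added from DMSO stock by pin tool. Read-out: kinetic calcium fluorescence over 3 min.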

[20] = molecular target: Nuclear receptor subfamily 1 group I member 2 (Rattus norvegicus) (UniProt Q9R1A7); test: Rat pregnane X receptor (rPXR) activation by small molecules, qHTS assay (AID 1346983); conditions: rPXR luciferase reporter cells, One-Glo luminescence, 24 h; max activation: active compounds read high; note: nearly all actives have a fitted effect of over 20% in size
Outline: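 Cell-based rPXR luciferase reporter assay, 2,000 cells per well, rested 5hr at 37 C before compound addition in DMSO, then 24 hr at 37 C. One-Glo reagent was added and luminescence read after 30 min at room temperature.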
% is set by controls: 0 for no effect and ±100 for the full control effect.

Estrogen receptor (Homo sapiens), sequence (P03372 whole entry, looked up): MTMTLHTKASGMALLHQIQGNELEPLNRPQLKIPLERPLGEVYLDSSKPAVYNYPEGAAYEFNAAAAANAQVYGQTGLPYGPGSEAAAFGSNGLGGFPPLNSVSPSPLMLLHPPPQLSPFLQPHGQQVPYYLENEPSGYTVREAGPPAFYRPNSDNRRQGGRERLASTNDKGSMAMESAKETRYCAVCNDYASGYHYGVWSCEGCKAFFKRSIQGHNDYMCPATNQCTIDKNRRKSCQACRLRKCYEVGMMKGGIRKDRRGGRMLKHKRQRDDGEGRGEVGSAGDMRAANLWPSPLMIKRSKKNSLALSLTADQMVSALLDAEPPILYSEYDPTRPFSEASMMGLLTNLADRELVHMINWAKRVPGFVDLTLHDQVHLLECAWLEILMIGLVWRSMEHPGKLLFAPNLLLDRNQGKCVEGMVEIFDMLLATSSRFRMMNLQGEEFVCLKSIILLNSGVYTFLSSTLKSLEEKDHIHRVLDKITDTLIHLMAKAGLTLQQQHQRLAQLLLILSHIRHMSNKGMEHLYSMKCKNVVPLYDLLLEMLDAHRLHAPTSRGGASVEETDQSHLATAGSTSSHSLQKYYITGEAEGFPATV
Thyrotropin-releasing hormone receptor (Homo sapiens), sequence (P34981 whole entry, looked up): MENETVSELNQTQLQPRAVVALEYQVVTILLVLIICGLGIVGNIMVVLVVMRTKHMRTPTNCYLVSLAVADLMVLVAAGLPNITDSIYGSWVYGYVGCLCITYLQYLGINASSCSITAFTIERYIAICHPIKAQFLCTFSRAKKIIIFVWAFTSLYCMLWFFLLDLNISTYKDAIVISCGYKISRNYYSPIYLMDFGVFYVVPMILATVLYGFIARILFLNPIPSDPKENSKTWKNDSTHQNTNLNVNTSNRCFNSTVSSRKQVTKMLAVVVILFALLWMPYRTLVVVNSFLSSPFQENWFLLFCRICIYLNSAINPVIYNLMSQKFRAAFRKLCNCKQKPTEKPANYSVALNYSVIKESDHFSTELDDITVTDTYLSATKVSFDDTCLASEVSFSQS
Thyrotropin receptor (Homo sapiens), sequence (P16473 whole entry, looked up): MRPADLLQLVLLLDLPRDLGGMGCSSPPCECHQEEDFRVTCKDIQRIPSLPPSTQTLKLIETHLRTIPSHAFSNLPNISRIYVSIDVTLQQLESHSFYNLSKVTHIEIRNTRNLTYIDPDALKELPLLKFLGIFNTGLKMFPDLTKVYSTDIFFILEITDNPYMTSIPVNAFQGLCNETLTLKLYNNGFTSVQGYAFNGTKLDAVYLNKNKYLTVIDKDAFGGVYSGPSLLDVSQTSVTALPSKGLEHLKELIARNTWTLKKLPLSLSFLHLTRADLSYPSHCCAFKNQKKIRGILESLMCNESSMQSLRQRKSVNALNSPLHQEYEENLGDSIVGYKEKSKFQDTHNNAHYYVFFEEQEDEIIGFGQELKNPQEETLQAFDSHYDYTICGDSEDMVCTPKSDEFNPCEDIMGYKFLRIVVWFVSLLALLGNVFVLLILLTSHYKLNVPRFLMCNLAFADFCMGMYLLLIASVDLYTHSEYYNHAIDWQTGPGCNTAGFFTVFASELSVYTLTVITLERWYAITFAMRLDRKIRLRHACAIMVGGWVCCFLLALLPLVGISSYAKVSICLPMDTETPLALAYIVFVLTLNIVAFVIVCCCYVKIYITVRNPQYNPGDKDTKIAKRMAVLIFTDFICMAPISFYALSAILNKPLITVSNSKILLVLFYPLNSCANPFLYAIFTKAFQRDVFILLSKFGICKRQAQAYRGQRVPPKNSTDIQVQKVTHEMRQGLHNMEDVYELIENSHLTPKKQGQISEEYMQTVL
Nuclear receptor subfamily 1 group I member 2 (Homo sapiens), sequence (O75469 whole entry, looked up): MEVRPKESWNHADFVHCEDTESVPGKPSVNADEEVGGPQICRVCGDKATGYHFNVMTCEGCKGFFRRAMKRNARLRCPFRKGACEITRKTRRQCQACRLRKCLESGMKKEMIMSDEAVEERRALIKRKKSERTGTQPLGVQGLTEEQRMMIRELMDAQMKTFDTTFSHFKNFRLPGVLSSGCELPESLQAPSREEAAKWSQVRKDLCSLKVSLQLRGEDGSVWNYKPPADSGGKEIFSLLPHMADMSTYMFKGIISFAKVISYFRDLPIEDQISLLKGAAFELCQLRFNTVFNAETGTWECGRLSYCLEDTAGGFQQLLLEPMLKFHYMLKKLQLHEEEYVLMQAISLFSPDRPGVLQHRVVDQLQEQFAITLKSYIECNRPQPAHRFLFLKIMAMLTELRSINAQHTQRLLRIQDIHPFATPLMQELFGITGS
Progesterone receptor (Homo sapiens), sequence (P06401 whole entry, looked up): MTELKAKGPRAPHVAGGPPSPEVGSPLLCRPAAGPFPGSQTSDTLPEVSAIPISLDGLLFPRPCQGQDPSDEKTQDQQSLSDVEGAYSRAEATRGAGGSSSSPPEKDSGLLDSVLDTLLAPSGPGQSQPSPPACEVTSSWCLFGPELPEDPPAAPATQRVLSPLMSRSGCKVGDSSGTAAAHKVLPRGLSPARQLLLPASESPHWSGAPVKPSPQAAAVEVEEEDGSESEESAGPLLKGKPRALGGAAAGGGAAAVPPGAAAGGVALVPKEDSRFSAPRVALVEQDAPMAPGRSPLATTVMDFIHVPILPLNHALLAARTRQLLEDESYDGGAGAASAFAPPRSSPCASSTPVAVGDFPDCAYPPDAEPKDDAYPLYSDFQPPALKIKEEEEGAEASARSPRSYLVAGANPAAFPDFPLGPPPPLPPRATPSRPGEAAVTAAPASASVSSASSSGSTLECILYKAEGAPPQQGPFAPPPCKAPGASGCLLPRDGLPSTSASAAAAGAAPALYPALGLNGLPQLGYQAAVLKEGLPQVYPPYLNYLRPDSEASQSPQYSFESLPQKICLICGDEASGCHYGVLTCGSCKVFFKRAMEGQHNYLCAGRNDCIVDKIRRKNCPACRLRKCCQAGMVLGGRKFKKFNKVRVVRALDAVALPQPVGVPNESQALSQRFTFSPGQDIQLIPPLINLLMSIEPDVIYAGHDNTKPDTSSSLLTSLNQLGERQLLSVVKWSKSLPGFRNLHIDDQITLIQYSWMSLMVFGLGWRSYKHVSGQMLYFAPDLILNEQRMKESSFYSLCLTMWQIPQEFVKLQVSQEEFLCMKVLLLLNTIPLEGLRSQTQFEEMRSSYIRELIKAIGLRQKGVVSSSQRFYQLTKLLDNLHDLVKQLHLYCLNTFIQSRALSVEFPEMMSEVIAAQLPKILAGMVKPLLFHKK
Nuclear receptor subfamily 1 group I member 2 (Rattus norvegicus), sequence (Q9R1A7 whole entry, looked up): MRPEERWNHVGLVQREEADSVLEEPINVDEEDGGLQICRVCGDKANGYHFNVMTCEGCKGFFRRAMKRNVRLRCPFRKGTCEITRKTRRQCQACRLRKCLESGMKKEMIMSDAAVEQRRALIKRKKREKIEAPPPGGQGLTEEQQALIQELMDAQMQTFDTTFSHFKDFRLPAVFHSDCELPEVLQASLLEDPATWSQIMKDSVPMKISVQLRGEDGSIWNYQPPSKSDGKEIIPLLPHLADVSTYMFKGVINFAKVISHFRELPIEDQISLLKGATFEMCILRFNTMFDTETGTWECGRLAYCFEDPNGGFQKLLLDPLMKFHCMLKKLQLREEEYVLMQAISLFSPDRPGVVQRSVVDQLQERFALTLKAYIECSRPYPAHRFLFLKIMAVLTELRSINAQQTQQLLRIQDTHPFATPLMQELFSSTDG

Cc1cc(C)c(N)c(Cl)c1
inactive: Potency [1] | outcome [2] | outcome [3] | outcome [4] | Potency [5] | Potency [6] | outcome [7] | Potency [8] | outcome [9] | outcome [10] | outcome [11] | outcome [12] | outcome [13] | outcome [14] | Potency [15] | outcome [16] | outcome [17] | Potency [18]

CCc1ccc(CC)cc1
inactive: Potency [1] | outcome [2] | outcome [3] | outcome [4] | Potency [5] | Potency [6] | outcome [7] | Potency [8] | outcome [9] | outcome [11] | outcome [12] | Potency [19] | outcome [13] | outcome [14] | Potency [15] | outcome [16] | outcome [17] | Potency [18]

CCCC(=O)C(CC)Sc1ccoc1C (centres undefined)
inactive: Potency [1] | outcome [2] | outcome [3] | outcome [4] | Potency [5] | Potency [6] | outcome [7] | Potency [8] | outcome [9] | outcome [10] | outcome [11] | outcome [12] | Potency [19] | outcome [13] | outcome [14] | Potency [15] | outcome [16] | Potency [18]

COc1cnc(NS(=O)(=O)c2ccc(N)cc2)nc1
inactive: Potency [1] | outcome [2] | outcome [3] | outcome [4] | Potency [5] | Potency [6] | outcome [7] | Potency [8] | outcome [9] | outcome [10] | outcome [11] | outcome [12] | Potency [19] | outcome [13] | outcome [14] | Potency [15] | outcome [16] | outcome [17] | Potency [18] | max activation [20] -1.37%

CCCC(=O)CC
inactive: Potency [1] | outcome [2] | outcome [3] | outcome [4] | Potency [5] | Potency [6] | outcome [7] | outcome [10] | outcome [11] | outcome [12] | Potency [19] | outcome [13] | outcome [14] | Potency [15] | outcome [16] | outcome [17] | Potency [18]

C[C@@H]1NC(=O)[C@@H](N)CNC(=O)[C@H](C2CCNC(N)=N2)NC(=O)/C(=C/NC(N)=O)NC(=O)[C@H](CNC(=O)C[C@@H](N)CCCN)NC1=O (some centres undefined)
inactive: activation [1] 1.04% [at 0.349 µM] | cAMP activity change [2] -0.133% [at 0.349 µM] | activity change, negative = inhibition [3] 2.75% [at 0.349 µM] | activity change, negative = cytotoxicity [4] -0.264% [at 0.349 µM] | activation [5] -1.98% [at 0.349 µM] | activity change, negative = inhibition [6] 9.13% [at 0.348 µM] | activity change, negative = cytotoxicity [7] 0.0667% [at 0.348 µM] | activity change, negative = cytotoxicity [8] -15.7% [at 0.349 µM] | viability change, negative = cytotoxic [9] 13.5% [at 0.29 µM] | activity change, negative = cytotoxicity [10] -5.87% [at 0.29 µM] | activation [11] 2.64% [at 0.29 µM] | activity, negative = inhibition [12] -1.68% [at 0.194 µM] | activation [19] -0.265% [at 0.218 µM] | activity change, negative = cytotoxicity [13] -2.73% [at 0.349 µM] | caspase activation [14] -1.07% [at 0.349 µM] | activity change, negative = cytotoxicity [15] 9.26% [at 0.349 µM] | caspase-3/7 activation [16] 0.0211% [at 0.349 µM] | activity change, negative = cytotoxicity [17] -0.309% [at 0.349 µM] | activation [18] -4.64% [at 0.349 µM] | max activation [20] -6.29%

CC(C)(C)OC(=O)c1ccccc1C(=O)O
inactive: Potency [1] | outcome [2] | outcome [3] | outcome [4] | Potency [5] | Potency [6] | Potency [8] | outcome [9] | outcome [10] | outcome [11] | outcome [12] | Potency [19] | outcome [13] | outcome [14] | Potency [15] | outcome [16] | outcome [17] | Potency [18]
